This passage reports outcome and AC50 results from PubChem BioAssay (EPA / NIEHS).

Read-out in experiment [1]: UDP glucuronosyltransferase (UGT1A6), UGT1A6 (gene 54578)
The experiment can be described thus: LTEA_HepaRG_UGT1A6: Life Technologies and Expression Analysis (LTEA) Assay for UDP glucuronosyltransferase (UGT1A6) using HepaRG (AID 2283539; active means hit-call score of the fitted dose curve at least 0.9, where 1 is the maximum; inactive means score below 0.9). Conditions: mRNA level, 48 h; actives raise or lower the signal. The gist of the method:
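Differentiated HepaRG cells, ~100,000/well, were exposed for 48 h in serum-free induction medium with 0.5% DMSO to 8-point half-log series topping at 100 uM, in duplicate. mRNA measured by Fluidigm TaqMan qRT-PCR, normalized to ACTB, GAPDH and POLR2A.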

Read-out in experiment [2]: X-box binding protein 1 (XBP1), XBP1 (gene 7494)
The experiment can be described thus: LTEA_HepaRG_XBP1: Life Technologies and Expression Analysis (LTEA) Assay for X-box binding protein 1 (XBP1) using HepaRG (AID 2283540; active means hit-call score of the fitted dose curve at least 0.9, where 1 is the maximum; inactive means score below 0.9). The note with it: mRNA level, 48 h; actives raise or lower the signal. The gist of the method: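 Differentiated human HepaRG cells in serum-free induction medium exposed 48 h in duplicate to eight half-log concentrations up to 100 uM in 0.5% DMSO. XBP1 mRNA measured by Fluidigm TaqMan qRT-PCR, normalized to ACTB, GAPDH, POLR2A; bidirectional fitting against DMSO.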

A short description of experiment [3]: LTEA_HepaRG_LDH_cytotoxicity: Cytotoxicity Assessment in the Life Technologies and Expression Analysis (LTEA) Assay (AID 2283563).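 On AC50: LDH activity released into spent culture medium as a marker of cell death.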 A digest of the protocol:
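Differentiated HepaRG cells in serum-free induction medium, exposed 48 h in duplicate to 8 half-log concentrations up to 100 uM in 0.5% DMSO. Cytotoxicity from LDH measured in spent medium, fit relative to DMSO.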

The nature of experiment [4]: TOX21_p53_BLA_p2_viability: Viability Assessment in the Tox21 HCT-116 p53 Agonism Beta-lactamase Assay, Phase 2 (AID 2283591).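 Further: compound exposure lasted 16 h at 37 °C; actives lower the ATP signal meaning cytotoxicity.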 The gist of the method:
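Cytotoxicity readout: CellTiter-Glo ATP luminescence, 30 min at room temperature, after the beta-lactamase read. Cells were HCT116 exposed 16 h at 37C to compounds pin-transferred at 217-fold dilution from DMSO stocks.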

Experiment [5] deals with Cellular tumor antigen p53 (Homo sapiens) (UniProt P04637). Description: TOX21_p53_BLA_p2_ratio: Tox21 HCT-116 p53 Agonism Beta-lactamase Assay, Ratio, Phase 2 (AID 2283592). The gist of the method: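 HCT-116 cells with p53-responsive beta-lactamase reporter, 4000 cells/well, preincubated 5 h, then compound in DMSO (217-fold dilution) for 16 h at 37C. CCF4-AM substrate 2 h at room temperature; 460/530 nm emission ratio fitted upward versus DMSO.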
Cellular tumor antigen p53 (Homo sapiens), sequence (P04637 whole entry, looked up): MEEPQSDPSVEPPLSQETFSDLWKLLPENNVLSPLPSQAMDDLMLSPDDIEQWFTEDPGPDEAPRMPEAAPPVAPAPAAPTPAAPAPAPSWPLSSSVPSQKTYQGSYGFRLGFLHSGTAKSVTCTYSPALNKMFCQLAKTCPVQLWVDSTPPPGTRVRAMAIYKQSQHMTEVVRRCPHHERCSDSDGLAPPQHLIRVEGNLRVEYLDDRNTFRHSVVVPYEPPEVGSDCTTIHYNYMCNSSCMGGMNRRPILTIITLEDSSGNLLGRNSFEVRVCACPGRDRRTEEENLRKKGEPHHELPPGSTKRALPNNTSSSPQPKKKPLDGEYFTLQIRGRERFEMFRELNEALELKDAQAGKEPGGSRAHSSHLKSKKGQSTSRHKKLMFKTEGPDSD

Experiment [6] is described as follows: TOX21_p53_BLA_p3_viability: Viability Assessment in the Tox21 HCT-116 p53 Agonism Beta-lactamase Assay, Phase 3 (AID 2283593).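 Further: cells exposed to compound for 16 h before reading.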 A digest of the protocol:
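Cellular ATP was quantified by CellTiter-Glo luminescence, read after 30 min at room temperature. Beforehand, HCT116 cells (4000/well) received compound 5 h post-seeding, 217-fold diluted from DMSO, then incubated 16 h at 37C.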

The nature of experiment [7]: TOX21_p53_BLA_p4_viability: Viability Assessment in the Tox21 HCT-116 p53 Agonism Beta-lactamase Assay, Phase 4 (AID 2283597).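 Further: hits lower the luminescence signal meaning cytotoxicity.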 A digest of the protocol: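 HCT-116 p53-bla cells, 4000/well, dosed after 5 h attachment and incubated 16 h at 37 °C, 5% CO2. Viability from CellTiter-Glo ATP luminescence after 30 min at room temperature, taken after the beta-lactamase read; loss of signal indicates cytotoxicity.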

The target of experiment [8] is Cellular tumor antigen p53 (Homo sapiens) (UniProt P04637). Description: TOX21_p53_BLA_p5_ratio: Tox21 HCT-116 p53 Agonism Beta-lactamase Assay, Ratio, Phase 5 (AID 2283599). The gist of the method: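 Beta-lactamase reporter ratio (blue 460 nm over green 530 nm, 405 nm excitation) after 2 h CCF4-AM loading, in HCT-116 cells exposed 16 h at 37 C to compounds pinned at 217-fold dilution. Increases relative to DMSO baseline scored.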

Experiment [9] is described as follows: Tanguay_ZF_120hpf_MORT_legacy: (Legacy) Oregon State University Tanguay Lab 120 Hour Post-fertilization zebrafish Assay for Mortality (AID 2283633). The gist of the method:
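Dechorionated Tropical 5D wild-type zebrafish embryos, one per well from 6 hpf, static exposure in 0.64% DMSO at 28C until 120 hpf. Mortality scored as binary by brightfield microscopy at 24 and 120 hpf.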

A short description of experiment [10]: Tanguay_ZF_120hpf_YSE_legacy: (Legacy) Oregon State University Tanguay Lab 120 Hour Post-fertilization zebrafish Assay for Yolk Sac Edema (AID 2283634).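 On AC50: actives raise the incidence of yolk sac edema above the DMSO baseline.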 A digest of the protocol:
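Dechorionated Tropical 5D wild-type zebrafish embryos were exposed statically, one per well, from 6 to 120 hpf at 28C in 0.64% DMSO. Yolk sac edema was scored present/absent by brightfield at 120 hpf, and dead embryos were excluded.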

Experiment [11] is described as follows: Tanguay_ZF_120hpf_AXIS_legacy: (Legacy) Oregon State University Tanguay Lab 120 Hour Post-fertilization zebrafish Assay for Body Axis Malformation (AID 2283635).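 On AC50: potency for an increased fraction of larvae scored with body axis malformation.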 A digest of the protocol:
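Dechorionated wild-type Tropical 5D zebrafish embryos, one per well, statically exposed from 6 hpf to 120 hpf at 28C in 0.64% DMSO final. Body axis malformation scored present/absent by brightfield microscopy at 120 hpf; dead embryos excluded.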

Experiment [12] in a line: Tanguay_ZF_120hpf_EYE_legacy: (Legacy) Oregon State University Tanguay Lab 120 Hour Post-fertilization zebrafish Assay for Eye Malformation (AID 2283636). The gist of the method:
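Read-out is binary presence or absence of eye malformation, scored by brightfield microscopy at 120 hpf. Single larvae were exposed from 6 hpf in embryo medium containing 0.64% DMSO, with DMSO as baseline.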

Experiment [13] in a line: Tanguay_ZF_120hpf_SNOU_legacy: (Legacy) Oregon State University Tanguay Lab 120 Hour Post-fertilization zebrafish Assay for Snout Malformation (AID 2283637). The gist of the method: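 Snout malformation read as a yes/no call on brightfield images of 120 hpf larvae (Tropical 5D strain). Static exposure began at 6 hpf on dechorionated embryos in 0.64% DMSO, with gain of signal analysed versus DMSO controls.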

Experiment [14] is described as follows: Tanguay_ZF_120hpf_JAW_legacy: (Legacy) Oregon State University Tanguay Lab 120 Hour Post-fertilization zebrafish Assay for Jaw Malformation (AID 2283638).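 On AC50: active means more embryos with jaw malformation than DMSO controls.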 The gist of the method:
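Dechorionated Tropical 5D wild-type zebrafish embryos, one per well, exposed statically from 6 hpf to 120 hpf at 28C in 0.64% DMSO. Jaw malformation was scored by brightfield microscopy as present or absent. It was not scored in dead embryos.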

Experiment [15] in a line: Tanguay_ZF_120hpf_PE_legacy: (Legacy) Oregon State University Tanguay Lab 120 Hour Post-fertilization zebrafish Assay for Pericardial Edema (AID 2283640).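 On AC50: potency for increased incidence of pericardial edema versus DMSO baseline.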 A digest of the protocol: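 Tropical 5D wild-type zebrafish embryos were statically exposed until 120 hpf at 28C, with 0.64% DMSO final. Pericardial edema was scored by brightfield as present or absent; endpoints were not scored in dead embryos.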

Experiment [16] deals with Cellular tumor antigen p53 (Homo sapiens) (UniProt P04637). The experiment can be described thus: TOX21_p53_BLA_p3_ratio: Tox21 HCT-116 p53 Agonism Beta-lactamase Assay, Ratio, Phase 3 (AID 2283596). The gist of the method:
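HCT116 p53-bla cells (4000/well) given compound in DMSO (217-fold dilution) after 5 h, incubated 16 h at 37C. CCF4-AM substrate 2 h at room temperature; 460/530 nm emission ratio, gain fitted against DMSO.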

Experiment [17] can be described thus: TOX21_p53_BLA_p5_viability: Viability Assessment in the Tox21 HCT-116 p53 Agonism Beta-lactamase Assay, Phase 5 (AID 2283600). A digest of the protocol: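 HCT-116 p53 beta-lactamase reporter cells, 4000/well, were exposed to compound (pin transfer, 217-fold dilution) for 16 hours at 37C. Cellular ATP was read by CellTiter-Glo luminescence after 30 min at room temperature.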

The target in experiment [18] is Cellular tumor antigen p53 (Homo sapiens) (UniProt P04637). Description: TOX21_p53_BLA_p4_ratio: Tox21 HCT-116 p53 Agonism Beta-lactamase Assay, Ratio, Phase 4 (AID 2283601). A digest of the protocol: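 Signal is the blue/green (460nm/530nm) ratio of cleaved versus uncleaved CCF4-AM substrate, read after 2 h substrate loading. Cells were HCT116 carrying the p53-responsive beta-lactamase reporter, dosed 16 h at 37C, 5% CO2; CellTiter-Glo measured in parallel.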

Experiment [19] in a line: Tanguay_ZF_120hpf_OTIC_legacy: (Legacy) Oregon State University Tanguay Lab 120 Hour Post-fertilization zebrafish Assay for Otic Vesicle Malformation (AID 2283639). The gist of the method: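 Otic vesicle malformation is read as a yes/no morphology call at 120 hpf. Exposure is static at 28C with 0.64% (vol/vol) DMSO; embryos that die are excluded from non-mortality endpoints.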

Experiment [20] is described as follows: ATG_XTT_Cytotoxicity: Cytotoxicity Assessment in the Attagene TRANS-FACTORIAL HepG2 Assay (AID 2283584). A digest of the protocol:
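HepG2 cells transiently transfected with GAL4-UAS multiple reporter units, dosed 24 h; cytotoxicity read by XTT as loss of signal versus DMSO baseline.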

Structures are written as SMILES. Inconclusive results are not listed. Active and inactive are the calls of the source. How the source made its calls, unless noted: active means hit-call score of the fitted dose curve at least 0.9, where 1 is the maximum; inconclusive means response in the unintended direction; inactive means score below 0.9.

In the case of `CCCCc1ccc2c(n1)[C@@H](c1ccc(OC)cc1C[C@H](C)C(=O)O)[C@H](C(=O)O)[C@H]2c1ccc2c(c1)OCO2`, the compound was classed as inactive in experiment [1], in [2], in [3], in experiment [4], in experiment [5] and in [6]. Besides, the result in [7], in experiment [8], in experiment [9], in experiment [10], in experiment [11] and in [12] was inactive. Also, the result in [13], in experiment [14] and in experiment [15] was inactive.
In the case of `CCCc1cc(=O)[nH]c(=S)[nH]1`, the compound was classed as inactive in experiment [1], in experiment [2], in experiment [3], in [4], in experiment [5] and in experiment [6]. Besides, the outcome in experiment [16], in [7], in [8], in experiment [17], in experiment [18] and in experiment [10] was inactive. Moreover, the result in experiment [11], in experiment [12], in [13], in experiment [14] and in [15] was inactive.
As for `O=[N+]([O-])C(CO)(CO)CO`, the compound was classed as inactive in experiment [1], in experiment [2], in experiment [3], in [4], in [5] and in [6]. Also, the result in experiment [7], in experiment [8], in experiment [17], in [18], in experiment [9] and in [10] was inactive. The compound was called inactive in experiment [11], in experiment [12], in [14], in experiment [19] and in experiment [15].
Consider `Oc1ccc2ccccc2c1N=Nc1ccccc1`, for which the result in experiment [1], in [20], in experiment [4], in experiment [5], in experiment [6] and in experiment [16] was inactive. In addition, the result in experiment [8], in experiment [17], in [18], in experiment [9], in experiment [12] and in [19] was inactive. The AC50 in experiment [2] was 7.84 µM (active); in experiment [10], 43.7 µM (active); in [11], 17.3 µM (active); in experiment [14], 9.73 µM (active); in experiment [15], 35.2 µM (active).
Take `Oc1ccc2c(c1)OC[C@@H](N1CCC(O)(c3ccc(F)cc3)CC1)[C@H]2O`: the call in experiment [1], in [2], in experiment [3], in [5], in [16] and in experiment [7] was inactive. The outcome in experiment [8], in experiment [9], in experiment [10], in [12], in [13] and in experiment [14] was inactive. Also, the result in experiment [19] and in experiment [15] was inactive.
In the case of `CNCc1cc(F)ccc1Oc1ccc(Cl)c(Cl)c1`, the AC50 was 74 µM (active) in experiment [1], 81.7 µM (active) in experiment [3] and 64.4 µM (active) in experiment [18]. Besides, the compound was classed as inactive in experiment [2], in [5], in [6], in experiment [16], in experiment [7] and in [8]. Besides, the result in [17], in experiment [9], in [10], in experiment [11], in experiment [13] and in experiment [14] was inactive. Moreover, in [19], the compound was called inactive.

A word on the AC50: it is the concentration giving half of the maximal activity seen.
